The supplement of paper PMC8285479
Where a name gives a salt, the structure may show the parent alone. ± gives the standard deviation of the averaged measurements. In all, about 1,900 compounds were measured (“normalised cell viability (NPI; 0 = phenylarsine oxide control, 1 = DMSO control)”: median about 1, lowest 2% from about 0.039 on). This excerpt belongs to a sample that is enriched for the lowest values.

System: NCI-H1944
Assay: normalised cell viability (NPI; 0 = phenylarsine oxide control, 1 = DMSO control) (fraction of DMSO control); NCI-H1944 is a non-small cell lung cancer line; higher = more viable cells (less compound toxicity)
Settings: 6 days
[1] = glucocorticoid arm: hydrocortisone 2.75 uM co-treatment, compound 1 µM
[2] = glucocorticoid arm: hydrocortisone 2.75 uM co-treatment, compound 5 µM
[3] = glucocorticoid arm: hydrocortisone 2.75 uM pre-treated 2 days and continued, compound 1 µM
[4] = glucocorticoid arm: hydrocortisone 2.75 uM pre-treated 2 days and continued, compound 5 µM
[5] = glucocorticoid arm: vehicle, compound 1 µM
[6] = glucocorticoid arm: vehicle, compound 5 µM
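Also: CTB read-out in 384-well plates, triplicate wells, NPI normalised per plate against 1 µM phenylarsine oxide (0) and 0.1% DMSO (1) controls.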

| Compound | normalised cell viability [1] | normalised cell viability [2] | normalised cell viability [3] | normalised cell viability [4] | normalised cell viability [5] | normalised cell viability [6] |
| --- | --- | --- | --- | --- | --- | --- |
| COc1ncc(-c2ccc3nccc(-c4ccnnc4)c3c2)cc1NS(=O)(=O)c1ccc(F)cc1F | 0.264 ± 0.0058 | 0.231 ± 0.027 | 0.365 ± 0.025 | 0.249 ± 0.02 | 0.0495 ± 0.0081 | 0.0214 ± 0.0013 |
| CCCS(=O)(=O)Nc1ccc(F)c(C(=O)c2c[nH]c3ncc(-c4ccc(Cl)cc4)cc23)c1F [vemurafenib] | 1.04 ± 0.011 | 1.14 ± 0.02 | 1.03 ± 0.01 | 1.08 ± 0.01 | 1.01 ± 0.01 | 1.037 ± 0.0058 |
| COc1cc2nccc(Oc3ccc(NC(=O)Nc4ccc(F)cc4F)c(F)c3)c2cc1OC | 1.05 ± 0.011 | 1.06 ± 0.01 | 1.037 ± 0.0058 | 1.04 ± 0.021 | 1.003 ± 0.0063 | 1.013 ± 0.0058 |
| CCCS(=O)(=O)Nc1ccc(F)c(C(=O)c2c[nH]c3ncc(-c4ccc(Cl)cc4)cc23)c1F [Vemurafenib (PLX4032)] | 1.05 ± 0.011 | 0.997 ± 0.029 | 1.03 | 1.01 ± 0.026 | 1.017 ± 0.0058 | 1.007 ± 0.0058 |
| Nc1ncnc2c1ncn2[C@@H]1O[C@@H]2COP(=O)(O)O[C@H]2[C@H]1O [Adenosine 3',5'-cyclic monophosphate] | 0.986 ± 0.014 | 0.9813 ± 0.007 | 0.998 ± 0.011 | 0.965 ± 0.019 | 0.991 ± 0.016 | 0.9797 ± 0.0074 |
| NCc1c[nH]c(=S)n1[C@H]1CCc2c(F)cc(F)cc2C1 [Nepicastat (SYN-117) HCl] | 0.9937 ± 0.006 | 1 | 1.01 ± 0.022 | 0.98 ± 0.017 | 0.9937 ± 0.0085 | 0.9913 ± 0.0051 |
| C=CC(=O)Nc1cc(Nc2nccc(-c3cn(C)c4ccccc34)n2)c(OC)cc1N(C)CCN(C)C | 0.891 ± 0.003 | 0.842 ± 0.022 | 0.944 ± 0.015 | 0.916 ± 0.034 | 0.789 ± 0.028 | 0.762 ± 0.045 |
| CC[C@@H]1SC2(CCN(C)CC2)NC1=O | 1.02 | 1.01 ± 0.011 | 1.03 ± 0.029 | 1.02 ± 0.011 | 1.013 ± 0.0058 | 1.01 ± 0.012 |
| Cc1ccc(S(=O)(=O)N[C@@H](Cc2ccccc2)C(=O)CCl)cc1 [N-p-Tosyl-L-phenylalanine chloromethyl ketone] | 0.9977 ± 0.0032 | 1.01 ± 0.028 | 0.868 ± 0.25 | 1.02 ± 0.015 | 1.007 ± 0.0058 | 0.691 ± 0.057 |
| O=C(N[C@@H](Cc1ccccc1)C(=O)CCl)OCc1ccccc1 [Z-L-Phe chloromethyl ketone] | 1.03 ± 0.01 | 0.028 ± 0.0044 | 1.02 ± 0.016 | 1.075 ± 0.0071 | 1.03 ± 0.01 | 0.149 ± 0.086 |
| CC(C)[C@H](NC(=O)OCc1ccccc1)C(=O)N[C@H](C=O)Cc1ccccc1 | 0.989 ± 0.011 | 0.987 ± 0.041 | 0.997 ± 0.0052 | 1.03 ± 0.085 | 1 ± 0.0087 | 1 ± 0.013 |
| CC1=C(C(=O)OC2CCCCC2)C(c2ccc([N+](=O)[O-])cc2)C2=C(CC(C)(C)CC2=O)N1 (centres undefined) | 1.03 ± 0.025 | 1.02 ± 0.023 | 1.03 ± 0.015 | 1.02 ± 0.026 | 1.017 ± 0.0058 | 1.003 ± 0.0058 |
| C/C=C1\C(=O)C[C@H]2[C@@H]3CCC4=CC(=O)CC[C@]4(C)[C@H]3CC[C@]12C [(Z)-Guggulsterone] | 0.9933 ± 0.0015 | 0.98 ± 0.031 | 0.994 ± 0.02 | 0.964 ± 0.029 | 0.9953 ± 0.0035 | 0.9887 ± 0.0091 |
| O=C(c1ccc(Cl)cc1)N1CCN(c2ccc([N+](=O)[O-])c3ncccc23)CC1 | 1.01 ± 0.013 | 1.01 ± 0.027 | 0.992 ± 0.014 | 0.996 ± 0.014 | 0.997 ± 0.015 | 1 ± 0.021 |
| CN(C)C(=O)C(CCN1CCC(O)(c2ccc(Cl)cc2)CC1)(c1ccccc1)c1ccccc1 [Loperamide hydrochloride] | 0.9953 ± 0.0042 | 0.405 ± 0.032 | 1.017 ± 0.0058 | 0.87 ± 0.29 | 1 | 0.0171 ± 0.0045 |
| CN(C)C(=O)C(CCN1CCC(O)(c2ccc(Cl)cc2)CC1)(c1ccccc1)c1ccccc1 [Loperamide HCl] | 1.02 ± 0.026 | 0.893 ± 0.035 | 1.047 ± 0.0058 | 0.984 ± 0.012 | 1.017 ± 0.0058 | 0.919 ± 0.0099 |
| O=C(CCCN1CCC(O)(c2ccc(Cl)cc2)CC1)c1ccc(F)cc1 [Haloperidol] | 0.996 ± 0.013 | 0.93 ± 0.023 | 1.01 | 1.01 ± 0.025 | 0.9843 ± 0.0035 | 0.985 ± 0.002 |
| OC1(c2ccc(Cl)cc2)CCN(Cc2c[nH]c3ccccc23)CC1 | 0.972 ± 0.021 | 0.852 ± 0.052 | 1.003 ± 0.0061 | 1.04 ± 0.086 | 0.9753 ± 0.0065 | 0.988 ± 0.01 |
| Nc1nc2[nH]cnc2c(=S)[nH]1 [Thioguanine] | 0.931 ± 0.0046 | 0.423 ± 0.024 | 0.9813 ± 0.0011 | 0.754 ± 0.04 | 0.9133 ± 0.0051 | 0.119 ± 0.011 |
| Cc1[nH]c2ccccc2c1CCNCc1ccc(/C=C/C(=O)NO)cc1 [Panobinostat (LBH589)] | 0.00703 ± 0.0011 | 0.00134 ± 0.00097 | 0.00592 ± 0.0022 | 0.00214 ± 0.0018 | 0.00625 ± 0.001 | 9e-05 ± 0.00045 |
| Cc1[nH]c2ccccc2c1C1=C(NCCc2ccc(F)cc2)C(=O)N(C)C1=O | 0.964 ± 0.019 | 0.962 ± 0.053 | 0.988 ± 0.011 | 0.973 ± 0.021 | 0.977 ± 0.007 | 0.9803 ± 0.0047 |
| CC(C)N(CCCNC(=O)Nc1ccc(C(C)(C)C)cc1)C[C@H]1O[C@@H](n2ccc3c(N)ncnc32)[C@H](O)[C@@H]1O | 1.003 ± 0.0058 | 1.07 ± 0.025 | 0.984 ± 0.0053 | 1.04 ± 0.01 | 1.002 ± 0.0068 | 1.002 ± 0.0076 |
| CCOC(=O)[C@]12CC1/C(=N\O)c1ccccc1O2 (some centres undefined) | 1.017 ± 0.0058 | 1.01 ± 0.024 | 1.007 ± 0.0058 | 1.02 | 0.997 ± 0.013 | 1.002 ± 0.0068 |
| C[N+](C)(C)CCO.[Br-] [Choline bromide] | 1.017 ± 0.0058 | 1 ± 0.019 | 1.017 ± 0.0058 | 1.02 | 0.995 ± 0.0078 | 0.998 ± 0.014 |
